The values below come from PubChem BioAssay AID651820 (National Center for Advancing Translational Sciences (NCATS), 2012).

Several values for one entry are separate records, joined by “and”; a condition that tells them apart may be missing. Equal entries are not always repeated. The whole screen tested about 340,000 compounds, of which about 12,000 (3.5%) were called active. About 18% were inconclusive and are not listed. Only a selection was taken, and actives are over-represented in it overall. Values without a mark were called inactive. Calls come from the whole dose curve; as a rule, active = well fitted inhibition curve with a large enough effect; inconclusive = small, poorly fitted or top-dose-only effect, or another doubt; inactive = no such curve, though single readings can be large or run the other way.
% is set by controls: 0 for no effect and ±100 for the full control effect; potency is the fitted concentration of half-maximal effect.

This assay is described as follows: qHTS Assay for Inhibitors of Hepatitis C Virus (HCV). Conditions: Huh7.5.1 HCVcc-Cre infection, luciferase reporter, 44 h; series mostly up to 41.8 µM; activity change, negative = inhibition: at the top concentration. The essentials:
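Compounds are dispensed onto cells plated 4 h earlier at 1,000 per well, with HCVcc-Cre virus (about 0.5 moi) added next. Following 44 h of culture, luminescent signal is measured for 15 sec after 15 min with substrate at room temperature.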
A general note: In qHTS, concentration-response curves come from the screen itself.
As for `CCOC(=O)c1cnc2nc(SCc3ccccc3Cl)[nH]n2c1=O`, the “activity change, negative = inhibition” value is 4.2%.
Same read-out and setting: next, `O=C(O)c1ccc([N+](=O)[O-])cc1Sc1ccsc1`: 2.61%.
Same read-out and setting: the figure for `COc1cc(C)ccc1OCC(=O)OCC(=O)c1ccc[nH]1` is 5.28%.
As to `CSc1nsc(SCC(=O)Nc2cc(C(=O)O)ccc2C)n1`, the “activity change, negative = inhibition” value is 28.5%.
In the case of `Cc1ccc(Nc2nc(CSc3nnc(-c4ccncc4)n3-c3ccccc3C)cs2)cc1`, the Potency is 10 µM (active).
As for `CCOc1cc(N2CCOCC2)c(OCC)cc1NC(=O)COc1cccc2cccnc12`, the Potency is 7.94 µM (active).
As to `O=C(COc1ccccc1F)NNC(=O)c1cc(Br)ccc1Cl`, the “activity change, negative = inhibition” value was 15.1%.
Still for that read-out and setting: the figure for `CC(=O)N1c2ccc(S(=O)(=O)N3CCCC(C(=O)Nc4ccc(C)cc4C)C3)cc2CC1C` (stereo not drawn) is -8.23%.
On to `O=C(/C=C/c1ccco1)Nc1cccc(-c2nc3ccccc3[nH]2)c1`, for which the “activity change, negative = inhibition” value was -7.35%.
On to `Nc1nonc1-n1nnc(C(=O)N/N=C/c2ccccc2O)c1CN1CCCC1`, for which the “activity change, negative = inhibition” value was -7.74%.
Take `CN(Cc1ccc(CNC[C@H]2O[C@@H](n3cnc4c(N)ncnc43)[C@H](O)[C@@H]2O)o1)S(C)(=O)=O`: the “activity change, negative = inhibition” value was 35.2%.
`CC[C@@H]1CCCCc2ccccc2[C@@H](C(=O)C[C@H](O)CC(C)=O)OC1=O`: the “activity change, negative = inhibition” value is 14.1%.
Consider `CN(CC(=O)NCc1ccc2c(c1)OCO2)CC(=O)Nc1ccc(F)c(F)c1F`, for which the “activity change, negative = inhibition” value is 7.62%.
For the compound `COc1ccc(OC)c(NC(=O)c2ccc3c(c2)C(=O)N(c2ccc(OC(C)=O)cc2)C3=O)c1`, the “activity change, negative = inhibition” value was 10.5%.
The same measure, in the same setting: next, `CCc1c(Nc2ccccc2Cl)nc(N)[nH]c1=O`: 7.34%; `NC(=O)NC(CC(=O)NNC(=O)c1ccccn1)c1ccc(Cl)cc1` (stereo not drawn): 0.701%.
Turning to `CCc1ccc2oc(-c3ccc(N)cc3)nc2c1`, the Potency was 12.6 µM (active).
As to `Cc1ccc(C)c(NC(=O)COC(=O)CSc2ccccc2)c1`, the “activity change, negative = inhibition” value is -8.78%.
The same measure, in the same setting: the figure for `CC(=O)c1c(C)[nH]c(C(=O)COC(=O)CCOc2ccc(C)cc2)c1C` is 21.2%.
In the case of `Cc1c(NC(=O)CN(C)CC(=O)Nc2ccc(F)c(F)c2F)c(=O)n(-c2ccccc2)n1C`, the “activity change, negative = inhibition” value was 2.52%.
With `Cc1cc2oc3ccc(NCCC4CCCN4C)cc3c(=O)c2cc1C` (stereo not drawn), the Potency was 14.1 µM (active).
With `CNCC[C@H](Oc1ccc(C(F)(F)F)cc1)c1ccccc1`, the Potency is 3.98 µM (active).
As to `Cc1ccc(-c2csc(NC(=O)c3cnccn3)n2)cc1C`, the “activity change, negative = inhibition” value is 15.7%.
Regarding `COC(=O)c1c(-c2ccsc2)oc2ccc(-c3cc(OC)c(OC)c(OC)c3)cc12`, the Potency is 12.6 µM (active).
Consider `Cc1noc(C)c1S(=O)(=O)N(C)C[C@H]1Oc2ccc(NC(=O)C3CC3)cc2C(=O)N([C@H](C)CO)C[C@@H]1C`, for which the “activity change, negative = inhibition” value is 11.4%.
Same read-out and setting: the figure for `O=C1C=C(c2cccc(Cl)c2O)C[C@@H](c2ccc(F)cc2)C1` is -2.53%; for `O=C(CSc1nnc(COc2ccc(Cl)cc2)n1Cc1ccco1)N1CCNC1=O` it is 0.329%.
For `CCCOc1ccccc1C1CC(=O)Nc2cc3c(cc21)OCO3` (stereo not drawn), the Potency was 2.24 µM (active) and 3.55 µM (active).
On to `CC(C)C(NC(=O)c1c(F)cccc1F)C(=O)NNC(=O)c1ccccc1` (stereo not drawn), for which the “activity change, negative = inhibition” value was 7.93%.
`COc1ccc(Cl)cc1C(=O)OCC(=O)NCc1cccs1`: the “activity change, negative = inhibition” value was 9.75%.
Turning to `CCOC(=O)N(Cc1ccccc1)C1CC1`, the “activity change, negative = inhibition” value is 28.4%.
As to `COc1ccc(S(=O)(=O)N(CC(=O)N/N=C/c2ccccc2C(=O)O)c2ccccc2OC)cc1`, the “activity change, negative = inhibition” value was 19.8%.
Consider `CC(Sc1nncn1C)C(=O)NCCC1=CCCCC1` (stereo not drawn), for which the “activity change, negative = inhibition” value was 14.8%.
Same read-out and setting: the figure for `CCN(CC)S(=O)(=O)c1ccc(Cl)c(C(=O)NCCN2CCOCC2)c1` is -1.51%; for `CCN(C(=O)CSc1nnnn1-c1ccc(OC)cc1)C1CCS(=O)(=O)C1` (stereo not drawn) it is 0.363%.
As to `O=C(CSc1nnc(Nc2ccccc2F)s1)NC1CCCC1`, the “activity change, negative = inhibition” value was -7.98%.
Still for that read-out and setting: the figure for `CN1CCN(c2nc(Nc3ccc(O)cc3)nc3ccccc23)CC1` is -19.8%; for `O=C(COC(=O)c1cccnc1Cl)NC(=O)NC1CCCCC1` it is 7.18%; for `O=C(Nc1ccc2c(c1)C(=O)OC2)Nc1cccc2ccccc12` it is 1.88%.
The same measure, in the same setting: the figure for `CC(=O)Nc1cccc(NC(=O)c2ccc3c(c2)CCN3S(C)(=O)=O)c1` is 11.1%.
For `Cc1ccc(N2CC(C(=O)Nc3cc(Cl)ccc3-n3cncn3)CC2=O)cc1` (stereo not drawn), the “activity change, negative = inhibition” value is 8.85%.
On the same count and under the same terms, next, `O=C(NCCN1CCOCC1)c1cccc(S(=O)(=O)Nc2ccc(F)cc2)c1`: 3.15%.
The same measure, in the same setting: the figure for `CC(C)(C)OC(=O)N(Cc1ccccc1)Cc1ccc(OCc2cccc(NC(=O)c3ccccc3)c2)cc1` is -4.99% [at 8.37 µM].
For the compound `Cn1c(=O)cc(SCC(=O)N2CCN(C(=O)c3ccco3)CC2)c2ccccc21`, the “activity change, negative = inhibition” value was -1.57%.
Take `CCOc1cc(-c2cc(-c3ccc(NC(C)=O)cc3)nc(N)c2C#N)ccc1O`: the Potency is 11.2 µM (active).
In the case of `CSc1nccc(NC(=O)c2ccc(C(C)(C)C)cc2)n1`, the Potency was 1.78 µM (active).
Take `O=C(OCC(=O)N1CCCCCC1)c1ccc(Cl)nc1`: the “activity change, negative = inhibition” value is 9.32%.
On the same count and under the same terms, the figure for `Cc1nn(C(C)C(=O)N2CCOCC2)c(=O)c2nn(-c3ccccc3)c(C)c12` (stereo not drawn) is -2.95%.
